Screening data: PubChem BioAssay, The Scripps Research Institute Molecular Screening Center
The list is not random: actives were taken first. Their share in the collection is about 4.8%.
SMARCA2 activ – increases SMARCA2 function in MMTV reporter cells; 370,000 compounds, 1% hits; MG213 cells, MMTV-luciferase reporter, dexamethasone, overnight; activation, % at 9.1 µM; in the data active = activation above about 7.8%;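 also: 0% = vehicle wells and 100% = reference activator wells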
hgDAF12 agonist – activates the H. glycines DAF-12 receptor ligand-binding domain | HEK293 GAL4-hgDAF12 UAS-luciferase reporter, agonist luminescence; normalized to butyrate control | activation, % at 6.8 µM | 370,000 compounds, 1.8% hits | AID 687014;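 active = activation above a cutoff set at the mean of all screened compounds plus 3 SD, cut at about 10% in these data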;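 also: 0% = DMSO wells and 100% = sodium butyrate wells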
DAX1 inh-1 – DAX1 (NR0B1) inhibition, primary screen; HEK293T StAR-luciferase reporter, SF-1/DAX-1 repression relief; inhibition, % at 6.8 µM; 370,000 compounds, 1.1% hits;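 active = inhibition above the mean over all tested compounds plus 3 SD, cut at about 3.6% in these data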;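 also: 0% = DAX-1 cells with DMSO and 100% = cells lacking DAX-1 with DMSO; higher inhibition means more luminescence from relief of DAX-1 repression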
DAX1 inh-2 – NR0B1 (DAX1) inhibition; 340,000 compounds, 0.99% hits; P51843; inhibition, % at 6.75 µM; HEK293 Gal4-DAX1 luciferase reporter, luminescence;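 active = inhibition above the mean over all tested compounds plus 3 SD, cut at about 4.2% in these data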;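 also: 0% = DAX1-transfected cells with DMSO and 100% = empty-vector control cells with DMSO; inhibition shows as a rise in luminescence from relieved DAX1 repression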
Target sequence (P51843 207-470 limits assumed): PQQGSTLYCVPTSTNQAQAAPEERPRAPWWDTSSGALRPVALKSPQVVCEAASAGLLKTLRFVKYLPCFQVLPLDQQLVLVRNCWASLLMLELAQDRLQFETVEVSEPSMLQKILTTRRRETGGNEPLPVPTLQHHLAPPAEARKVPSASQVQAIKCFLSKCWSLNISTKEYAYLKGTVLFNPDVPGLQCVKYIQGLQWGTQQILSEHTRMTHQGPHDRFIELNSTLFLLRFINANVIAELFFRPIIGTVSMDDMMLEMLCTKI
ssDAF12 agonist – activates DAF-12 receptor from parasite S. stercoralis. HEK293 ssDAF-12/GRIP1 lit1-tk-luc reporter, luminescence; % of 3 µM dafachronic acid response. activation, % at 6.8 µM. 370,000 compounds, 1% hits. AID 652126;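 active = activation above the mean over all tested compounds plus 3 SD, cut at about 0.9% in these data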;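 also: 0% = DMSO-only wells and 100% = 3 µM delta7-dafachronic acid wells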
hcDAF12 agonist – activates DAF-12 receptor from parasite H. contortus | 370,000 compounds, 1.4% hits | HEK293 hcDAF-12 lit1-tk-luc reporter, luminescence; 0% DMSO, 100% Δ7-dafachronic acid | AID 652067 | activation, % at 6.8 µM;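 active = activation above the mean of all tested compounds plus 3 SD, cut at about 5.5% in these data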;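 also: 100% = response to 3 µM Δ7-dafachronic acid high control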
SMARCA2 conf – SMARCA2 activation, confirmation screen | shares compounds with SMARCA2 activ | MG213 cells, MMTV-luciferase with dexamethasone, luminescence, overnight; MG213 cells expressing E1A, Rb sequestered; DMSO wells 0%, reference activator 100% | activation, % at 9.1 µM | 3,500 compounds, 30% hits;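 active = activation above its plate's cutoff, the mean activation of tested wells plus 3 SD, cut at about 7.9% in these data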
VP16 Luc act – GAL4-VP16 reporter activation counter-screen | HEK293 GAL4-VP16 pG5luc reporter, luciferase luminescence; scaled: DMSO wells 0%, SAHA wells 100% | shares compounds with SMARCA2 activ | activation, % at 9.1 µM | 3,500 compounds, 41% hits;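 active = activation above the solvent-only control well mean plus 3 SD, averaged across control plates, cut at about 5.2% in these data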
* marks the source's active call; other numbers are inactive results; ! = a repeat was not active.

How did Clc1ccc(/C=N/N2CCCCC2)cc1 do in these assays?
SMARCA2 activ: 1; hgDAF12 agonist: -1; DAX1 inh-1: 0; DAX1 inh-2: 0; ssDAF12 agonist: -1; hcDAF12 agonist: -1

Results for CC1CCN(CCCN2C(=O)C3C(C(=O)Nc4cccc(Cl)c4)C4C=CC3(O4)C2C(=O)NC2CCCCC2)CC1 (stereo unspecified) ?
SMARCA2 activ: 3; hgDAF12 agonist: 2; DAX1 inh-1: 1; DAX1 inh-2: 0; ssDAF12 agonist: -1; hcDAF12 agonist: -3

How did CCCn1nnc(NC(=O)c2ccc(Cl)cc2Cl)n1 do in these assays?
SMARCA2 activ: 14*; hgDAF12 agonist: 10; DAX1 inh-1: 1; DAX1 inh-2: 2; ssDAF12 agonist: 0; hcDAF12 agonist: 0; SMARCA2 conf: 1; VP16 Luc act: 7.8*

How did COC(=O)[C@@H](NC(=O)c1ccc(OC2CCN(Cc3ccccn3)CC2)cc1)C(C)C do in these assays?
SMARCA2 activ: -4; hgDAF12 agonist: 1; DAX1 inh-1: 0; DAX1 inh-2: 1; ssDAF12 agonist: -1; hcDAF12 agonist: -1

Results for Cc1cccc(NC(=O)Cn2c(=O)oc3ccccc32)c1 ?
SMARCA2 activ: 8.8*; hgDAF12 agonist: 1; DAX1 inh-1: 0; DAX1 inh-2: 0; ssDAF12 agonist: 0; hcDAF12 agonist: -1; SMARCA2 conf: -3; VP16 Luc act: 1

What do the screens show for `O=c1c2ccccc2oc2cc(C#Cc3ccccn3)ccc12`?
SMARCA2 activ: 8.0*; hgDAF12 agonist: 6; DAX1 inh-1: 3; DAX1 inh-2: 3; ssDAF12 agonist: 0; hcDAF12 agonist: 2; SMARCA2 conf: 3; VP16 Luc act: 9.6*

What do the screens show for `CC(=O)N1c2ccccc2N=C(c2ccc3c(c2)OCO3)C1C(=O)NCc1ccccc1` (stereo unspecified)?
SMARCA2 activ: 11*; hgDAF12 agonist: 4; DAX1 inh-1: 0; ssDAF12 agonist: 0; hcDAF12 agonist: 2; SMARCA2 conf: 6; VP16 Luc act: 1

How did Cc1cc(NC(=O)c2ccco2)ccc1NC(=O)c1ccco1 do in these assays?
SMARCA2 activ: 9.7*; hgDAF12 agonist: 5; DAX1 inh-1: 0; DAX1 inh-2: 0; ssDAF12 agonist: -1; hcDAF12 agonist: 4; SMARCA2 conf: -1; VP16 Luc act: 1

What do the screens show for `CCCC(CCC)C(=O)O`?
SMARCA2 activ: 8.1*!; hgDAF12 agonist: -2; DAX1 inh-1: -1; DAX1 inh-2: 0; ssDAF12 agonist: -1; hcDAF12 agonist: 0; SMARCA2 conf: -1; VP16 Luc act: 0

How did COc1ccccc1Nc1nc(-c2cccc([N+](=O)[O-])c2)cs1 do in these assays?
SMARCA2 activ: 0; hgDAF12 agonist: 1; DAX1 inh-1: 0; DAX1 inh-2: 1; ssDAF12 agonist: 0; hcDAF12 agonist: 0

How did O=c1c2ccccc2nc2c3ccccc3c(NCCN3CCOCC3)nn12 do in these assays?
SMARCA2 activ: 33*; hgDAF12 agonist: 3; DAX1 inh-1: -1; ssDAF12 agonist: -1; hcDAF12 agonist: 2; SMARCA2 conf: 45*; VP16 Luc act: 0

How did Cn1cnnc1SCC(=O)NC(=O)NCc1ccccc1 do in these assays?
SMARCA2 activ: 3; hgDAF12 agonist: 1; DAX1 inh-1: 0; DAX1 inh-2: 2; ssDAF12 agonist: -1; hcDAF12 agonist: 0
